# In PubChem BioAssay (NCI):
# The panel holds about 83,000 compounds, 20% with a hit somewhere; the sample as a whole holds those more often.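 Note: values are percent growth. 100 is the growth of untreated cells, values between 100 and 0 indicate rising inhibition; between -100 and 0 indicates cell death.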 Unmarked numbers belong to inactive results. The source made the active and inactive calls. Rule for the calls: active = growth percent below 10; inactive = the rest.
# How the values were obtained:
# Test in all cases: NCI-60 one-dose screen, 48 h (100 = growth as untreated, 0 = no growth, -100 = all killed)
# Details in all cases: 10 µM unless noted
# [1] = test system: NCI-H23 lung
# [2] = test system: NCI-H226 lung
# [3] = test system: NCI-H322M lung
# [4] = test system: HOP-62 NSCLC
# [5] = test system: NCI-H460 lung
# [6] = test system: NCI-H522 lung
# [7] = test system: A549/ATCC NSCLC
# [8] = test system: 786-0 renal
# [9] = test system: COLO 205 colon
# [10] = test system: DU-145 prostate
# [11] = test system: K-562 leukemia
# [12] = test system: MDA-MB-231 breast
# [13] = test system: RXF 393 renal
# [14] = test system: SF-268 CNS
# [15] = test system: SF-295 CNS
# [16] = test system: SF-539 CNS
# [17] = test system: UACC-257 melanoma
# [18] = test system: M14 melanoma
# [19] = test system: HCT-15 colon
# [20] = test system: MALME-3M melanoma
SMILES,growth [1],growth [2],growth [3],growth [4],growth [5],growth [6],growth [7],growth [8],growth [9],growth [10],growth [11],growth [12],growth [13],growth [14],growth [15],growth [16],growth [17],growth [18],growth [19],growth [20]
COC(=O)CCC1=C(CC(=O)OC)C(C)=N/C1=C\c1[nH]c(-c2ccc[nH]2)cc1OC,49.4%,54.5%,53.3%,46.1%,19.1%,-7% (active),18%,50.2%,30.5%,36.9%,-3.71% (active),-12.2% (active),52.8%,44.8%,39.3%,38.8%,32.5%,17.2%,8.89% (active),–
O=C(Nc1nc(-c2ccc(Cl)cc2)cs1)c1cc(O)c(O)c(O)c1,42.2%,74.9%,60.8%,38.6%,10.2%,-34.9% (active),25.2%,11.5%,77.6%,35.8%,7.99% (active),36%,–,26.7%,31.2%,5.36% (active),42.7%,23.2%,18.8%,–
Cc1nn(-c2ccc(Cl)cc2)c2nc3c(nc12)C(=O)c1ccccc1-3,61.7%,32.5%,63.1%,51.7%,12.6%,60.7%,55.8%,56.8%,95.2%,77.8%,–,52.7%,45.4%,72.4%,36.4%,–,91.5%,70.5%,–,84.7%
Cc1nc2cc(NC(=O)CN3CCN(CCN4C(=O)c5cccc6cccc(c56)C4=O)CC3)ccc2s1,60.9%,48.6%,69.3%,60%,26.5%,53.2%,37.6%,51.4%,47.1%,56.8%,–,72.2%,47.8%,46.2%,48.3%,59.4%,76.8%,89%,45%,70.6%
COc1ccc(-c2c(N)noc2-c2cc(OC)c3c(c2)OCCO3)cc1,1.48% (active),-17.1% (active),53%,23%,7.94% (active),0.361% (active),21.3%,13.1%,-75.8% (active),-17.2% (active),–,27.5%,39.2%,26.8%,12.8%,4.21% (active),72.6%,-16.2% (active),15.7%,81.2%
COc1ccc2[nH]cc(/C=C3/C(=O)Nc4ccc(F)cc43)c2c1,75.8%,91.5%,94%,105%,83.3%,81.5%,72.3%,115%,97.7%,95.3%,72.1%,87.6%,91.5%,–,95.6%,99.4%,99.8%,98.2%,75.6%,–
COc1cc(/C=C/C(=O)Nc2ccc3c(c2)/C(=C\c2cccn2C)C(=O)N3)cc(OC)c1OC,57%,67.3%,61.2%,45.5%,55.4%,5.66% (active),37.5%,54.8%,53.7%,63%,28.4%,36.5%,–,69.3%,38.3%,56.7%,62%,49.5%,32.5%,–
O=C(Nc1nc(-c2ccccc2)cs1)c1cc(O)c(O)c(O)c1,59.6%,67.9%,69.1%,46.4%,34.7%,-29.4% (active),46.2%,41.6%,84.5%,57.7%,19.6%,44%,–,43.7%,58.5%,42%,80.9%,54.4%,27.3%,–
